Measurements reported in PubChem BioAssay (NCI).
This is part of a sample that, as a whole, favours compounds with a hit. Of some 79,000 tested, about 15% had one in any assay. A number with no mark means an inactive call. Activity calls are given as the source filed them. No stated cut-off is given here; in the data, active means growth inhibition above about 70%; inactive means the rest.

Tests used:
[1] = NCI Yeast Anticancer Drug Screen. Data for the rad50 strain (AID 155);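 further: 0% = growth of vehicle-only cultures of the same strain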; details: S. cerevisiae rad50 strain growth inhibition, hits give high values
Procedure, shortened: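 Cells are treated with compound, grown, and their growth is then scored against vehicle-only cultures of the same repair-deficient yeast strain.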

[2] = NCI Yeast Anticancer Drug Screen. Data for the mec2-1 strain (AID 157); details: S. cerevisiae mec2-1 strain, hits give high values
Procedure, shortened: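 mec2-1 yeast strain, carrying an alteration in DNA damage repair or cell cycle control, was exposed to compounds; growth inhibition was measured relative to vehicle-treated controls.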

[3] = NCI Yeast Anticancer Drug Screen. Data for the sgs1 mgt1 strain (AID 161);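 further: 0% = growth of cultures given vehicle only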; details: S. cerevisiae sgs1 mgt1 strain, hits give high values
Procedure, shortened: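 Yeast cells carrying a defined DNA-repair defect were exposed to test compounds. Growth inhibition was measured relative to vehicle-treated controls.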

[4] = NCI Yeast Anticancer Drug Screen. Data for the cln2 rad14 strain (AID 165);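 further: 0% = growth equal to vehicle treated cultures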; details: S. cerevisiae cln2 rad14 strain, hits give high values
Procedure, shortened: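 Yeast carrying cln2 and rad14 alterations (cell cycle control and DNA damage repair) were exposed to compounds. Growth inhibition was measured against vehicle-treated controls.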

[5] = NCI Yeast Anticancer Drug Screen. Data for the bub3 strain (AID 167); details: S. cerevisiae bub3 mutant strain, hits give high values
Procedure, shortened: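 Part of a panel of yeast mutants defective in DNA damage repair or cell cycle regulation. Each strain is grown with compound, and inhibition is calculated relative to solvent-treated cultures.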

[6] = NCI Yeast Anticancer Drug Screen. Data for the mlh1 rad18 strain (AID 175); details: S. cerevisiae mlh1 rad18 strain growth inhibition, hits give high values
Procedure, shortened: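 Growth inhibition of the yeast strain was measured after compound exposure and expressed relative to vehicle-treated controls. The strain carries defined defects in DNA damage repair.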

[7] = at 5.0 µM (retest, dose inferred, filed as 0.5)
[8] = at 50.0 µM (retest, dose inferred, filed as 5.0)

SMILES	growth inhibition [1, 7]	growth inhibition [1, 8]	growth inhibition ([1]; at 50.0 µM)	growth inhibition [2, 7] [%]	growth inhibition [2, 8]	growth inhibition ([2]; at 50.0 µM)	growth inhibition [3, 7] [%]	growth inhibition [3, 8]	growth inhibition ([3]; at 50.0 µM)	growth inhibition [4, 7] [%]	growth inhibition [4, 8]	growth inhibition ([4]; at 50.0 µM)	growth inhibition [5, 7]	growth inhibition [5, 8]	growth inhibition ([5]; at 50.0 µM)	growth inhibition [6, 7]	growth inhibition [6, 8]	growth inhibition ([6]; at 50.0 µM)
CSCSCC(CO)NC(=O)/C=C/c1c(C)[nH]c(=O)[nH]c1=O (stereo not given)	-2%	0%	92.5% (active)	1	7%	94.2% (active)	1	4%	93.8% (active)	-3	-11%	92.2% (active)	3%	21%	92.8% (active)	3%	8%	92.9% (active)
CCCCC(CC)CN1C(=O)C2C3C=CC(C3)C2C1=O (stereo not given)	-15%	-20%	32.5%	-9	-20%	19.1%	-2	-9%	39.2%	28	-49%	-4.45%	3%	-26%	39.1%	-6%	-15%	7.15%
O=[N+]([O-])/C=C/c1c[nH]c2c1ccc1ccccc12	42%	92% (active)	84.4% (active)	53	90% (active)	84.7% (active)	59	81% (active)	94.2% (active)	30	93% (active)	89% (active)	88% (active)	95% (active)	75.3% (active)	55%	94% (active)	93.5% (active)
CC(C)N(CCOc1ccc(/C=C/c2ccccc2)cc1)C(C)C	4%	1%	12.1%	4	1%	-1.45%	8	2%	55.9%	6	2%	8.5%	4%	-3%	75.8% (active)	6%	4%	9.3%
CCCCC(CCc1ccccc1[N+](=O)[O-])(C(C)=O)C(=O)OCC (stereo not given)	4%	-15%	61%	4	-3%	15.7%	-3	14%	33.6%	1	-11%	-12.2%	15%	38%	80.5% (active)	5%	3%	58.8%
CCCCCC(C)C1=NC(C)(C)CC(C)O1 (stereo not given)	-153%	-154%	5.85%	-51	-57%	-3.85%	-64	-68%	-0.45%	-62	-64%	32.4%	-73%	-81%	-3.2%	-139%	-116%	12.1%
C[C@]12CCC(=O)C=C1CC[C@@H]1[C@@H]2[C@@H](O)C[C@@]2(C)[C@H]1CC[C@]2(O)C(=O)COC(=O)CCC1CCCC1	83% (active)	91% (active)	83.9% (active)	29	95% (active)	84.1% (active)	51	96% (active)	82% (active)	49	96% (active)	82.7% (active)	51%	95% (active)	77.2% (active)	75% (active)	92% (active)	84.3% (active)
O=C(Nc1ccc([N+](=O)[O-])cc1[N+](=O)[O-])C(=O)C(C(=O)c1ccc(Cl)c(Cl)c1)C1OC(=O)c2ccccc21 (stereo not given)	27%	27%	67%	25	25%	40.9%	22	22%	61.8%	30	30%	72.3% (active)	31%	31%	53.5%	16%	16%	39.6%
CCCCc1cc2c(cc1O)CCC1C2CC[C@@]2(C)C1CC[C@@H]2O (stereo not given in full)	5%	96% (active)	67.5%	-6	95% (active)	78.5% (active)	-5	95% (active)	80.6% (active)	2	97% (active)	86.8% (active)	-27%	96% (active)	81.7% (active)	-2%	96% (active)	84.6% (active)
O=C(OCc1ccccc1CN1CCOCC1)c1cccc(Br)c1	2%	32%	43.5%	-4	3%	9.4%	-4	82% (active)	82.8% (active)	-5	-3%	-4.15%	2%	42%	52.2%	21%	40%	6.65%
